Reference: PubChem BioAssay (Tox21)
Values joined by “and” are separate entries in the source; they are usually repeats but may differ in a detail not shown here. Equal values may be shown once. Records with an inconclusive call do not appear. Active and inactive are the calls of the source. Unless noted, calls come from the whole dose curve; as a rule, active = well fitted curve in the direction sought with a large enough effect in the repeat runs; inconclusive = weak or mixed curves; inactive = no such curve, though single readings can be large; an effect the other way counts as inactive or inconclusive.

Columns and labels:
[1] = qHTS assay to identify small molecule antagonists of the androgen receptor (AR) signaling pathway using the MDA cell line in the presence of 0.5 nM R1881 - cell viability counter screen (AID 1259242); note: nearly all actives have a fitted effect of over 45% in size; note: potency is the fitted concentration of half-maximal effect
In short: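 Human breast carcinoma MDA-kb2 cells, cultured without CO2, receive compounds alongside 0.5 nM (final) R1881 agonist. After 16 hr at 37C, viability is taken as live-cell protease signal.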

[2] = qHTS assay to identify small molecule HDAC inhibitors (AID 1259364); note: potency is the fitted concentration of half-maximal effect;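 note: wild-type HCT-116 cells with endogenous class I/II HDAC activity; nearly all actives have a fitted effect of over 45% in size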
In short: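 After a 2 hr compound incubation (37C, 5% CO2), HCT-116 cells seeded at 1,500/well the day before received HDAC-Glo reagent; signal read as luminescence after 30 min at room temperature.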

[3] = qHTS assay to identify small molecule HDAC inhibitors - cell viability counter screen (AID 1259365); note: series mostly up to about 92 µM; % is set by controls: 0 for no effect and ±100 for the full control effect; nearly all actives have a fitted effect of over 50% in size
In short: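 CellTiter-Glo luminescence (30 min, room temperature) reported viability after a 2 h compound exposure at 37 C. Cells: wild-type HCT-116, 1,500 per well, seeded the night before.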

[4] = qHTS assay to identify small molecule agonists of the sonic hedgehog signaling (Shh) pathway - cell viability counter screen (AID 1259366); note: nearly all actives have a fitted effect of over 50% in size; note: potency is the fitted concentration of half-maximal effect
In short: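 Cytotoxicity counter screen: CellTiter-Fluor reagent added after 23 h compound exposure, then 1 h at 37C and fluorescence read. Cells were 3T3 Gli1-Luc, seeded 2,000 per well and dosed 4 h post-plating.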

[5] = qHTS assay to identify small molecule antagonists of the sonic hedgehog signaling (Shh) pathway - cell viability counter screen (AID 1259367); note: nearly all actives have a fitted effect of over 55% in size; note: potency is the fitted concentration of half-maximal effect
In short: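 Viability was read by CellTiter-Fluor fluorescence in the same wells, reagent added 23 hr into compound treatment and incubated 1 hr at 37C. The 3T3 Gli1-Luc reporter cells (2,000/well) received conditioned medium after compound and ran 24 hr.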

[6] = qHTS assay to identify small molecule agonists of the sonic hedgehog signaling (Shh) pathway (AID 1259368; calls by dose curve;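 note: NIH/3T3-derived 3T3Gli1-Luc cells carrying a stable Gli1-driven firefly luciferase reporter; series mostly up to about 92 µM; % is set by controls: 0 for no effect and ±100 for the full control effect; nearly all actives have a fitted effect of over 15% in size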)
In short: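 Stable NIH/3T3 Gli1-Luc reporter clone; 24 hr cpd exposure after a 4 hr settling period; luminescence endpoint.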

[7] = qHTS assay to identify small molecule antagonists of the sonic hedgehog signaling (Shh) pathway (AID 1259369; calls by dose curve; note: nearly all actives have a fitted effect of over 45% in size; note: potency is the fitted concentration of half-maximal effect)
In short: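 Gli1 transcriptional reporter (firefly Luc) in NIH/3T3 background, conditioned-medium activated. 24hr exposure, luminescence endpoint.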

[8] = target: Estrogen receptor beta (Homo sapiens) (UniProt Q92731); experiment: qHTS assay to identify small molecule agonists of the estrogen receptor beta (ER-beta) signaling pathway (AID 1259377; active = well fitted activation curve with a large enough effect in the signal ratio in the repeat runs, not every such curve was filed as active; the % refers to the signal ratio; note: % is set by controls: 0 for no effect and ±100 for the full control effect)
In short: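 Ratiometric beta-lactamase FRET read-out came after 2 h substrate loading at room temperature. It followed 16 h compound treatment at 37C of GripTite HEK293T cells carrying a UAS-bla reporter, plated in 2% charcoal-stripped FBS medium.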

[9] = target: Estrogen receptor beta (Homo sapiens) (UniProt Q92731); experiment: qHTS assay to identify small molecule antagonists of the estrogen receptor beta (ER-beta) signaling pathway (AID 1259378; active = well fitted inhibition curve with a large enough effect in the signal ratio in the repeat runs, not every such curve was filed as active; the % refers to the signal ratio; note: % is set by controls: 0 for no effect and ±100 for the full control effect)
In short: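 Antagonist mode: compounds added to beta-lactamase reporter HEK293T ER-beta-UAS cells stimulated with E2 (1nM final), 16 hr at 37C. LiveBLAzer B/G FRET substrate, 2 hours room temperature, fluorescence read-out.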

[10] = qHTS assay to identify small molecule agonists of the androgen receptor (AR) signaling pathway in the presence of an antagonist - cell viability counter screen (AID 1259379); note: nearly all actives have a fitted effect of over 25% in size; note: potency is the fitted concentration of half-maximal effect
In short: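 Counter screen for cell viability run in parallel with the AR agonist-mode luciferase assay. MDA-kb2 cells were co-treated with nilutamide (3.0uM final) and compounds, then incubated 16 hr at 37C, and CellTiter-Fluor fluorescence was measured.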

[11] = qHTS assay to identify small molecule agonists of the estrogen receptor beta (ER-beta) signaling pathway - cell viability counter screen (AID 1259380); note: nearly all actives have a fitted effect of over 30% in size; note: potency is the fitted concentration of half-maximal effect
In short: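 In this qHTS counter screen, HEK293T cells carrying an ER-beta/UAS beta-lactamase reporter, grown in 2% charcoal-stripped FBS, received compound for 16 hr; ATP-based CellTiter-Glo luminescence was then read after 30 min at room temperature.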

[12] = qHTS assay to identify small molecule antagonists of the estrogen receptor beta (ER-beta) signaling pathway - cell viability counter screen (AID 1259382);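 note: HEK293T cells carrying ER-beta-UAS-bla reporter stimulated with estradiol; series mostly up to about 92 µM; % is set by controls: 0 for no effect and ±100 for the full control effect; nearly all actives have a fitted effect of over 55% in size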
In short: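 HEK293T ER-beta-UAS-bla, 2% charcoal-stripped FBS; compounds + 1nM E2 16 hr 37C; CellTiter-Glo luminescence, 30 min RT.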

[13] = qHTS assay to identify small molecule agonists or antagonists of the thyroid stimulating hormone receptor (TSHR) signaling pathway - wild type cell line counter screen (AID 1259384; calls by dose curve; note: % is set by controls: 0 for no effect and ±100 for the full control effect)
In short: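 Counter screen in untransfected Hek293: compounds (15-point titration, triplicate) plus phosphodiesterase inhibitor Ro20-1724 added after 18 h plating; 30 min RT. Intracellular cAMP via competitive d2/cryptate immunoassay, 1 h incubation.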

[14] = target: Thyrotropin receptor (Homo sapiens) (UniProt P16473); experiment: qHTS assay to identify small molecule antagonists of the thyroid stimulating hormone receptor (TSHR) signaling pathway (AID 1259385; calls by dose curve; note: nearly all actives have a fitted effect of over 20% in size; note: potency is the fitted concentration of half-maximal effect)
In short: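 Antagonist mode: compound-treated TSHR-expressing HEK293 cells were stimulated with 1.5 ng/mL TSH (final) in presence of Ro20-1724 for 30 min at RT. HTRF cAMP detection after 1 h; each compound tested at 15 concentrations, triplicate.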

[15] = qHTS assay to identify small molecule agonists of the estrogen receptor alpha (ER-alpha) signaling pathway in the presence of an antagonist - cell viability counter screen (AID 1259386);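 note: cells exposed to compounds for 22 h at 37 °C before the viability read; nearly all actives have a fitted effect of over 30% in size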; note: potency is the fitted concentration of half-maximal effect
In short: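 Steps: 5-day stripped-FBS culture; seed and incubate 24hr; add ICI-182,780 (10.0nM final); pin 15-point compound titration; incubate 22hr at 37C; add CellTiter-Fluor at 21hr; read fluorescence.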

[16] = target: Estrogen receptor (Homo sapiens) (UniProt P03372); experiment: qHTS assay to identify small molecule agonists of the estrogen receptor alpha (ER-alpha) signaling pathway in the presence of an antagonist (AID 1259383; calls by dose curve; note: top concentration of the series differs between compounds; % is set by controls: 0 for no effect and ±100 for the full control effect; nearly all actives have a fitted effect of over 15% in size)
In short: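 ER-alpha agonism measured under antagonist challenge: 10.0nM ICI-182,780 (final) plus compound, 15 concentrations, 22hr, VM7Luc4E2 ERE-luciferase cells. Read by luminescence.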

[17] = qHTS assay to identify small molecule phospholipidosis (PLD) inducers (AID 1259344; active = well fitted curve in the direction sought with a large enough effect; an effect the other way counts as inactive or inconclusive; note: % is set by controls: 0 for no effect and ±100 for the full control effect)
In short: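 Phospholipid accumulation was scored by imaging: fixed, Hoechst-counterstained HepG2 cells stained with LipidTOX Red after 24 h compound exposure at 37 C. Read-outs were pit count and pit intensity per well or per cell, with amiodarone and DMSO controls.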

[18] = target: Estrogen receptor (Homo sapiens) (UniProt P03372); experiment: qHTS assay to identify small molecule antagonists of the estrogen receptor alpha (ER-alpha) signaling pathway using the BG1 cell line in the presence of 0.1 nM 17-beta-estradiol (AID 1259244); note: % is set by controls: 0 for no effect and ±100 for the full control effect; nearly all actives have a fitted effect of over 50% in size
In short: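 Seeding of stripped-serum-adapted VM7Luc4E2 cells, 24 h attachment, compound transfer, then 0.1 nM final 17beta-estradiol; after 22 h incubation, ONE-Glo reagent and luminescence reading.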

[19] = target: Androgen receptor (Homo sapiens) (UniProt P10275); experiment: qHTS assay to identify small molecule agonists of the androgen receptor (AR) signaling pathway in the presence of an antagonist (AID 1259381; calls by dose curve; note: % is set by controls: 0 for no effect and ±100 for the full control effect; nearly all actives have a fitted effect of over 15% in size)
In short: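 AR antagonist background: nilutamide 3.0uM final. Cell line: MDA-kb2, MMTV-driven luciferase, responsive to both AR and GR. Exposure 16hr, 37C, no CO2; ONE-Glo luminescence.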

[20] = target: Androgen receptor (Homo sapiens) (UniProt P10275); experiment: qHTS assay to identify small molecule antagonists of the androgen receptor (AR) signaling pathway using the MDA cell line in the presence of 0.5 nM R1881 (AID 1259243); note: potency is the fitted concentration of half-maximal effect; nearly all actives have a fitted effect of over 50% in size
In short: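 Cells: MDA-kb2 (MMTV-luc). Stimulus: 0.5 nM R1881. Time: 16 hr, 37C, no CO2. Detection: ONE-Glo luminescence after 30 min at RT.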

Chain of Estrogen receptor beta (Homo sapiens) (Q92731 whole entry, looked up): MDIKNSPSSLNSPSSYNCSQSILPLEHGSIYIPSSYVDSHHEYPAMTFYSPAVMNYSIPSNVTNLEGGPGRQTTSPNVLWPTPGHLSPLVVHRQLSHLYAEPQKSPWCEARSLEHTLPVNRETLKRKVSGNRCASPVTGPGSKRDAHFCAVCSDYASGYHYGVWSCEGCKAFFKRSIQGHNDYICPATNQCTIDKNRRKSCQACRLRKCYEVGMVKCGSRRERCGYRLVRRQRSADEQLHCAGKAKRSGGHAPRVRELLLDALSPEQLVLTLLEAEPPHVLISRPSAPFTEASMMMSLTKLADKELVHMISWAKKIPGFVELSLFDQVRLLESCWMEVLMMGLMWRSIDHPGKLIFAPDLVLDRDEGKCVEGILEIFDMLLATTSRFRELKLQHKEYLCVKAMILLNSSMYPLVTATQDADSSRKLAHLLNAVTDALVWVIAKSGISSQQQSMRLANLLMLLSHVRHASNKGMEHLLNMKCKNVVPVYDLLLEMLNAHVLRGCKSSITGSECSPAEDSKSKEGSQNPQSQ
Chain of Androgen receptor (Homo sapiens) (P10275 whole entry, looked up): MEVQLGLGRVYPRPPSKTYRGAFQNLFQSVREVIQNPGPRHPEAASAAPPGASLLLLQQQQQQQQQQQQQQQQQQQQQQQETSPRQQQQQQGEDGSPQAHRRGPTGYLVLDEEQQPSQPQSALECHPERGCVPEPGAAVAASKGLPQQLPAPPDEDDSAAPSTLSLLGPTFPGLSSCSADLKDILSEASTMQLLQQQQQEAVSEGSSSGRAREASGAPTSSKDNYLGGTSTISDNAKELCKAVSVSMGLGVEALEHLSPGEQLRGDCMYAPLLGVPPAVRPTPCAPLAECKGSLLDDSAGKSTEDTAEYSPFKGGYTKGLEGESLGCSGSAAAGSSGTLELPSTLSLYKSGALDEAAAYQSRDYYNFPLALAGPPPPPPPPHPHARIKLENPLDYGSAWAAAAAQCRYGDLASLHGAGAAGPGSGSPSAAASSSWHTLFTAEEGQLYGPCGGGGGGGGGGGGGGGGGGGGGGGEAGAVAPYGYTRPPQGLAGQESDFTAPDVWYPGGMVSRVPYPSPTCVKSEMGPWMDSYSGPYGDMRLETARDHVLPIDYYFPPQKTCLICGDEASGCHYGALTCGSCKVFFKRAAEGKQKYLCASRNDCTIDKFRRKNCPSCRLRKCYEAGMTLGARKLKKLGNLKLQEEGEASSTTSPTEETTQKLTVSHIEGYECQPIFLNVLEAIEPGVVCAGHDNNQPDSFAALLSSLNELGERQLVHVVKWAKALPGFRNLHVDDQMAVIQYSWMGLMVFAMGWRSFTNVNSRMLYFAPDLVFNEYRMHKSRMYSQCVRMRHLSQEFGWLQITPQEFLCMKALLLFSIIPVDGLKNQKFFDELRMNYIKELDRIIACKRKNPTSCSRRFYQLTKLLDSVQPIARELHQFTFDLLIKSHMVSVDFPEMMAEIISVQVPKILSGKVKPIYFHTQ
Chain of Estrogen receptor (Homo sapiens) (P03372 whole entry, looked up): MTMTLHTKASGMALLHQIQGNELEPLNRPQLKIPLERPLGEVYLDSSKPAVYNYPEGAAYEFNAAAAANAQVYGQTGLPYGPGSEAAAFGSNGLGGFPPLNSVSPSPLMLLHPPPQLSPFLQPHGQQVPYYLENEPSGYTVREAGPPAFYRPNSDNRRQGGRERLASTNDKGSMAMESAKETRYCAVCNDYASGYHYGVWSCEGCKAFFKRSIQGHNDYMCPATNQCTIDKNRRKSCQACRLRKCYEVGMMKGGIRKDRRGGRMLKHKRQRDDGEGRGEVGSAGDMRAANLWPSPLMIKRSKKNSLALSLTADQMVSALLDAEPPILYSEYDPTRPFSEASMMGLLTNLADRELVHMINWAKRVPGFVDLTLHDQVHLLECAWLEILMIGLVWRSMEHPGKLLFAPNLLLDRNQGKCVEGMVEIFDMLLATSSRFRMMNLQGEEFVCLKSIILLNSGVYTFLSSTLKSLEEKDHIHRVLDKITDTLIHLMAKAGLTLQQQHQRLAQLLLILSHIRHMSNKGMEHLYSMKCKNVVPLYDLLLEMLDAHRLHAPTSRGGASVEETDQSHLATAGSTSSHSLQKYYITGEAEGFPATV
Chain of Thyrotropin receptor (Homo sapiens) (P16473 whole entry, looked up): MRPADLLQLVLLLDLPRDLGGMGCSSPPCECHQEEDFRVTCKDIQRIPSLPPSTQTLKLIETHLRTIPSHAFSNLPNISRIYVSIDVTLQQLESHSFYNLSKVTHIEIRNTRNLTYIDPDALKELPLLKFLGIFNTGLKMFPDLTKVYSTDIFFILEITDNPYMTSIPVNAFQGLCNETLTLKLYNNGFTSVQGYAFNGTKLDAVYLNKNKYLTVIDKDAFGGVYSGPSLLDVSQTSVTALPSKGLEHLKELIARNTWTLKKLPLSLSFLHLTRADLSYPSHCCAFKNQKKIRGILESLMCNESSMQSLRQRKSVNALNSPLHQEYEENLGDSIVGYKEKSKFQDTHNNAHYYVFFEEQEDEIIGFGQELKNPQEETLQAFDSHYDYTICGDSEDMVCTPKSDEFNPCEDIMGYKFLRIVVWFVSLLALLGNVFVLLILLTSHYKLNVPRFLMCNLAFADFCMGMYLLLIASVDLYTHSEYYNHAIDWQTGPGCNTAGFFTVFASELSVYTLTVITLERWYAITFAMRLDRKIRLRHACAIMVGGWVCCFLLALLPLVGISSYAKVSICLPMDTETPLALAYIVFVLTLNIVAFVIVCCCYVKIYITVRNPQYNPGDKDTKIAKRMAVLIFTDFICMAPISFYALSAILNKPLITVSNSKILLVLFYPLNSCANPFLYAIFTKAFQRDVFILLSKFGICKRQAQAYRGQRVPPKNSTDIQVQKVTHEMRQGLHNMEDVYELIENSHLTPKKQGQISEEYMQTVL

Cc1cccc2cccnc12
inactive: Potency [1] | Potency [2] | Potency [3] | Potency [4] | Potency [5] | Potency [6] | Potency [7] | Potency [8] | Potency [9] | Potency [10] | Potency [11] | Potency [12] | outcome [13] | Potency [14] | Potency [15]

Cc1ccc(N/N=c2\c(=O)cc/c(=N\Nc3ccc(S(=O)(=O)O)cc3)c2=O)c(C)c1
active: Potency [1] 48.6 µM | Potency [2] 19.3 µM | Potency [4] 30.6 µM | Potency [5] 27.3 µM | Potency [10] 27.3 µM | Potency [15] 34.4 µM
inactive: Potency [3] | Potency [6] | Potency [8] | Potency [9] | Potency [12] | Potency [16] | outcome [13] | Potency [14]

CCO[C@@H]1O[C@H](C(COCc2ccccc2)OCc2ccccc2)[C@H](OCc2ccccc2)[C@H]1O (some centres undefined)
inactive: Potency [1] | Potency [17] | Potency [3] | Potency [4] | Potency [5] | Potency [6] | Potency [10] | Potency [12] | outcome [13] | Potency [14] | Potency [15]

CCCCOC(=O)CO
inactive: Potency [1] | Potency [18] | Potency [3] | Potency [4] | Potency [5] | Potency [7] | Potency [8] | Potency [9] | Potency [10] | Potency [11] | Potency [12] | Potency [15]

CC/C=C\CCCCCO
inactive: Potency [1] | Potency [2] | Potency [3] | Potency [4] | Potency [5] | Potency [6] | Potency [7] | Potency [8] | Potency [9] | Potency [10] | Potency [11] | Potency [12] | outcome [13] | Potency [14]

O=C(O)CN(CCN(CC(=O)O)CC(=O)O)CC(=O)O
inactive: viability change, negative = cytotoxic [1] 4.5% [at 3.26 µM] | Potency [17] | activity change, negative = cytotoxicity [3] 0.173% [at 3.27 µM] | viability change, negative = cytotoxic [4] 3.2% [at 3.27 µM] | viability change, negative = cytotoxic [5] -2.72% [at 3.27 µM] | activity change [6] 0.474% [at 3.27 µM, hits give high values] | activity change, negative = inhibition [7] 12.7% [at 3.27 µM] | activity change, negative = cytotoxicity [10] -0.833% [at 3.27 µM] | activity change, negative = cytotoxicity [11] 0.439% [at 3.32 µM] | activity change, negative = cytotoxicity [12] 2.74% [at 3.27 µM] | cAMP activity change [13] -0.412% [at 3.27 µM] | activity change, negative = inhibition [14] 1.34% [at 3.27 µM] | activity change, negative = cytotoxicity [15] 0.548% [at 3.27 µM]

CC(N=C(NC#N)Nc1ccncc1)C(C)(C)C (centres undefined)
inactive: Potency [1] | Potency [17] | Potency [2] | Potency [3] | Potency [4] | Potency [5] | Potency [6] | Potency [7] | Potency [11] | Potency [12] | outcome [13] | Potency [14]

COc1ccc2cc1Oc1ccc(cc1)C[C@H]1c3c(cc4c(c3Oc3cc5c(cc3OC)CCN(C)[C@@H]5C2)OCO4)CCN1C
inactive: Potency [2] | Potency [3] | Potency [6] | outcome [19] | Potency [12] | Potency [16] | outcome [13]
active: Potency [1] 21.1 µM | Potency [4] 11.9 µM | Potency [5] 15 µM | Potency [7] 3.76 µM | Potency [10] 26.6 µM | Potency [11] 26.6 µM | Potency [14] 23.7 µM | Potency [15] 13.3 µM

CCCC(=O)OCCc1ccccc1
inactive: Potency [1] | Potency [2] | Potency [3] | Potency [4] | Potency [5] | Potency [6] | Potency [7] | Potency [8] | Potency [9] | Potency [11] | Potency [12] | outcome [13] | Potency [14] | Potency [15]

O=[N+]([O-])c1ccc(F)c(Cl)c1
inactive: Potency [1] | Potency [2] | Potency [3] | Potency [4] | Potency [5] | Potency [6] | Potency [7] | Potency [8] | Potency [9] | Potency [10] | Potency [11] | Potency [12] | outcome [13] | Potency [14] | Potency [15]

Oc1c(I)cc(Cl)c2cccnc12
active: Potency [20] 27.3 µM and 26.6 µM
inactive: Potency [17] | Potency [2] | Potency [3] | Potency [4] | Potency [5] | outcome [19]

COc1cc(S(=O)(=O)O)c(C)cc1N=Nc1c(O)ccc2cc(S(=O)(=O)O)ccc12
inactive: Potency [2] | Potency [6] | Potency [7] | Potency [11] | Potency [12] | Potency [16]
active: Potency [1] 24.3 µM | Potency [4] 27.3 µM | Potency [5] 24.3 µM | Potency [10] 27.3 µM | Potency [15] 17.2 µM

CN1CCN(Cc2cc(-c3ccc4[nH]c(=O)oc4c3)co2)[C@@H](c2ccc(F)cc2)C1
active: Potency [7] 4.16 µM | Potency [11] 13.2 µM
inactive: Potency [1] | Potency [2] | Potency [3] | Potency [6] | Potency [12] | outcome [13] | Potency [14]

C=C(C)C(=O)OCCCCCCCCCC
inactive: Potency [1] | Potency [2] | Potency [3] | Potency [6] | Potency [8] | Potency [11] | Potency [12] | Potency [16] | outcome [13] | Potency [14] | Potency [15]
active: Potency [5] 54.9 µM | Potency [7] 13.8 µM

CCC(CC)C(C)CCOC(C)=O (centres undefined)
inactive: Potency [1] | Potency [3] | Potency [4] | Potency [5] | Potency [6] | Potency [7] | Potency [8] | Potency [9] | Potency [10] | Potency [11] | Potency [12] | outcome [13] | Potency [14] | Potency [15]
